# Experimental data as given in the supplement of paper PMC11006884.
# About 6,500 targets were measured; listed, in parts, are those with a hit and a random draw of the rest. About 2% of all pairs of compound and target were hits.
# Compound: COC(=O)C#Cc1ccccc1 [methyl 3-phenylpropiolate]
# Experiment: log2 ratio of iodoacetamide-alkyne labeling of the cysteine site, DMSO over compound (competition); higher = stronger covalent engagement of the cysteine by the compound, active = 1 or more
# Settings: 500 µM; treatment time 1 h; system: HEK293T cell lysate
# How it was run: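 For each cysteine, the log2 competition ratio is mean control-channel reporter intensity over mean compound-channel reporter intensity. HEK293T lysate (2 mg/mL) was exposed to vehicle or electrophile (500 µM, 1 h, ambient temperature), labelled with iodoacetamide alkyne (1 h), clicked to sCIP-TMT reagents, digested overnight with trypsin at 37 °C, streptavidin-enriched and analysed by Orbitrap Eclipse LC-MS/MS with FAIMS and FragPipe. Cysteines quantified in only one of three replicates, each with duplicate channels, were excluded.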
# Chain of UniProt Q9NZB2 (Q9NZB2 whole entry, looked up): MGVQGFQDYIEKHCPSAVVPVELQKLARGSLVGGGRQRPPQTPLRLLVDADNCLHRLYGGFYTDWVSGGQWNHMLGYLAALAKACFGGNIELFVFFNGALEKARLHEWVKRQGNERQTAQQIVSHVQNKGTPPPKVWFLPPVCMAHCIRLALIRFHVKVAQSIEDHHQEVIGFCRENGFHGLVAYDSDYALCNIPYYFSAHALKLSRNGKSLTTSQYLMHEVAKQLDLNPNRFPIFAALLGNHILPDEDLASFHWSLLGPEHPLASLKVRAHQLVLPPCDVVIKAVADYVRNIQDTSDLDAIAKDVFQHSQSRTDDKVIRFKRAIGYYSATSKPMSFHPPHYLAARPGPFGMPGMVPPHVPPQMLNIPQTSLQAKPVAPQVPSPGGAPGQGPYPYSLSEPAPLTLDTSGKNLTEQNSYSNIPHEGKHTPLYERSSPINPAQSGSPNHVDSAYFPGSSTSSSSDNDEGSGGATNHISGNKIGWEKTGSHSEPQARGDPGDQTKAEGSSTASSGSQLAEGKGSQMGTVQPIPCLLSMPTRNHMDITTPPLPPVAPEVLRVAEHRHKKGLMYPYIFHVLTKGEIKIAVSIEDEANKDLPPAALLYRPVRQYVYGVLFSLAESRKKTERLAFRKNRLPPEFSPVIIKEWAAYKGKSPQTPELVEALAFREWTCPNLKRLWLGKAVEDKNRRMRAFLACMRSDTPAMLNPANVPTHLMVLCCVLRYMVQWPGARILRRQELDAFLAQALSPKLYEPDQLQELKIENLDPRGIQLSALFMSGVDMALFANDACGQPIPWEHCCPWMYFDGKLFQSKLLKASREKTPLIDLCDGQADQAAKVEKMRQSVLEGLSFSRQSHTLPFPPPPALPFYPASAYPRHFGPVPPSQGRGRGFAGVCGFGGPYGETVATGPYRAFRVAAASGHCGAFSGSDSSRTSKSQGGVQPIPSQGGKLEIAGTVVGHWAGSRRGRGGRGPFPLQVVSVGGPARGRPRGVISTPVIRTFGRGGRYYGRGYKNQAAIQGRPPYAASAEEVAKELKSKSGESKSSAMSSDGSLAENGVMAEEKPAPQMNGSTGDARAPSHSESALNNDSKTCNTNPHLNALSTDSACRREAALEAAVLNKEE
# Chain of UniProt Q9H4I3 (Q9H4I3 whole entry): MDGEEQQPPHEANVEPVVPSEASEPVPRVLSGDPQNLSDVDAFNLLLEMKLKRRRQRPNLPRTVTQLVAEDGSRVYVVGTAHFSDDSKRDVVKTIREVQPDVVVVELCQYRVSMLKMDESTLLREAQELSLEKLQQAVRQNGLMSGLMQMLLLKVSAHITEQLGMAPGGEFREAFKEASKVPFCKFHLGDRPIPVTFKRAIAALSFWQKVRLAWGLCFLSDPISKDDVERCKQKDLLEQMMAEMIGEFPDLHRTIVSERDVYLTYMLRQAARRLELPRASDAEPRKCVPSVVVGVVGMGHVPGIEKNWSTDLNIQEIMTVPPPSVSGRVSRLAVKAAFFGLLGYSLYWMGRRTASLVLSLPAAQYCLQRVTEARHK
# Chain of UniProt Q9NXV2 (Q9NXV2 whole entry, looked up): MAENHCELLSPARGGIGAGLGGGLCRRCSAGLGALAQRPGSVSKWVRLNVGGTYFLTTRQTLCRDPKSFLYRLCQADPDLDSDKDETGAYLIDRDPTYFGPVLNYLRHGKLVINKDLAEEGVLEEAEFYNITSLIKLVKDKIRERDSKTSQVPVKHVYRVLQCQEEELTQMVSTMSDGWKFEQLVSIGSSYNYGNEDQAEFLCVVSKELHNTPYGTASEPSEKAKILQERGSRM
# Chain of UniProt Q9UHQ4 (Q9UHQ4 whole entry): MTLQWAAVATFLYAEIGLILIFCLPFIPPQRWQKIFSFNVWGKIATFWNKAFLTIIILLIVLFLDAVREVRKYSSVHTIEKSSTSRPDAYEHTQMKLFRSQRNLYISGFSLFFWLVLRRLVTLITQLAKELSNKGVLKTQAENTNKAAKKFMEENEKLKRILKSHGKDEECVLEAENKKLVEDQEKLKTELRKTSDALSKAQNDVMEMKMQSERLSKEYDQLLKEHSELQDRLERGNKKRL
# Chain of UniProt Q9Y490 (Q9Y490 whole entry, looked up): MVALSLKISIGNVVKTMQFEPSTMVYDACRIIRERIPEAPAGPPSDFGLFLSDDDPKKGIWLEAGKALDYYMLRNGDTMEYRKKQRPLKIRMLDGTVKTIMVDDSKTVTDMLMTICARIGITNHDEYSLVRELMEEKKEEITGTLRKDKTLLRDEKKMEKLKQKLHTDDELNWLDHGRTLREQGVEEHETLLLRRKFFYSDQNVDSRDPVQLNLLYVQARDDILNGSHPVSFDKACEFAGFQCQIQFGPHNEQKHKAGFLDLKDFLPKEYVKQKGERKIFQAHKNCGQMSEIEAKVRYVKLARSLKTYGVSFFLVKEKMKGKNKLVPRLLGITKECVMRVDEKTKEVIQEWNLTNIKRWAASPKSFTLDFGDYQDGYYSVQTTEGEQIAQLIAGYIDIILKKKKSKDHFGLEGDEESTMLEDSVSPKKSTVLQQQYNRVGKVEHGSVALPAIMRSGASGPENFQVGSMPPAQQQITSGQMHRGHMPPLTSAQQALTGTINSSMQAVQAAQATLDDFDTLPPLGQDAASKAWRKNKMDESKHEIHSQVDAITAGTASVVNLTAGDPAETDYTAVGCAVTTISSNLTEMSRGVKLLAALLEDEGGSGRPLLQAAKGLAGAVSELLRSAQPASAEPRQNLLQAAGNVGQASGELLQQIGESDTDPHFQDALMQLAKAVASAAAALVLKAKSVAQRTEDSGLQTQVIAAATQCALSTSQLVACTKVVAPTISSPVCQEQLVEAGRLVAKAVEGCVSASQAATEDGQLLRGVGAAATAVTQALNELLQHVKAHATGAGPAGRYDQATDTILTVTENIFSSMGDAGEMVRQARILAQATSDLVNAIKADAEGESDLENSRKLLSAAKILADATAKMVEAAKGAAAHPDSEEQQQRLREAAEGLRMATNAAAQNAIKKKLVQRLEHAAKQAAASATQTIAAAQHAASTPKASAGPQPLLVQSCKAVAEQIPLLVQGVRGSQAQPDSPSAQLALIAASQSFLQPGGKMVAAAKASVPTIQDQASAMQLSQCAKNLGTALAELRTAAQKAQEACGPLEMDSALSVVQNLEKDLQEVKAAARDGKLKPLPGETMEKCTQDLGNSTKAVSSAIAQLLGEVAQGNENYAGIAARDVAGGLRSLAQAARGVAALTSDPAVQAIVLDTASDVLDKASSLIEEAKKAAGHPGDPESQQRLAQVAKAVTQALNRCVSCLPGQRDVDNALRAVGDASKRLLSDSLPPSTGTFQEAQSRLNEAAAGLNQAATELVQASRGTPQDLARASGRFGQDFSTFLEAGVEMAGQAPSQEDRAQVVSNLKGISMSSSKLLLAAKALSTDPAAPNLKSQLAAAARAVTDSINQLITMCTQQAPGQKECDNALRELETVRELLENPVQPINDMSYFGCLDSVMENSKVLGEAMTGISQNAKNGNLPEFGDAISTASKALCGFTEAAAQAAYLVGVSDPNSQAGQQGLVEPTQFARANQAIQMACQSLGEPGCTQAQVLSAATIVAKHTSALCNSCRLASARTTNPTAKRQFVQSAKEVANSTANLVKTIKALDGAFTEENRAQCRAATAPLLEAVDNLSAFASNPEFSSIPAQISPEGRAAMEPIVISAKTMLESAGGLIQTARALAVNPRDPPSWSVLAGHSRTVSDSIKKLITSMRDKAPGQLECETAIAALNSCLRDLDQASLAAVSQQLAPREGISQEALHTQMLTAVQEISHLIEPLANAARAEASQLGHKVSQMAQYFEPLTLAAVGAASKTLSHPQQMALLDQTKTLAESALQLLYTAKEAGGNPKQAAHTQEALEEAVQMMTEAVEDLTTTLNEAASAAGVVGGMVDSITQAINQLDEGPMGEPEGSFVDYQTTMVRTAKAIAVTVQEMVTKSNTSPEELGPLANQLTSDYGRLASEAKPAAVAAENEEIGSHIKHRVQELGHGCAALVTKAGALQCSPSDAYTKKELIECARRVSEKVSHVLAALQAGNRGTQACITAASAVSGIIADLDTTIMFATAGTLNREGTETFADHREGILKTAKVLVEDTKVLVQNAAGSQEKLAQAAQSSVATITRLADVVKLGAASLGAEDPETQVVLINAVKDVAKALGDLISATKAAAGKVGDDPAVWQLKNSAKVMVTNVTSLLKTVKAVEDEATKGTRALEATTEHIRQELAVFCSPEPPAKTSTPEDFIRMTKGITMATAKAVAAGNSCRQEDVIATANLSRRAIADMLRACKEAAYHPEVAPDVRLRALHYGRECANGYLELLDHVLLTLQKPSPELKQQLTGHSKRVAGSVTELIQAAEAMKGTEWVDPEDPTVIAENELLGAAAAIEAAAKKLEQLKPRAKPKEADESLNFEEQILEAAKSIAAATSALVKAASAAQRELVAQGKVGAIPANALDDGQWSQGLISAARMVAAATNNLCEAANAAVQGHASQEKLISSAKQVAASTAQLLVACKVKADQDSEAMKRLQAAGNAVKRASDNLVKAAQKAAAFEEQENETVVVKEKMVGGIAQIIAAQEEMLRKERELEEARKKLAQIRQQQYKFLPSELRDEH
# Chain of UniProt Q9H9V9 (Q9H9V9 whole entry, looked up): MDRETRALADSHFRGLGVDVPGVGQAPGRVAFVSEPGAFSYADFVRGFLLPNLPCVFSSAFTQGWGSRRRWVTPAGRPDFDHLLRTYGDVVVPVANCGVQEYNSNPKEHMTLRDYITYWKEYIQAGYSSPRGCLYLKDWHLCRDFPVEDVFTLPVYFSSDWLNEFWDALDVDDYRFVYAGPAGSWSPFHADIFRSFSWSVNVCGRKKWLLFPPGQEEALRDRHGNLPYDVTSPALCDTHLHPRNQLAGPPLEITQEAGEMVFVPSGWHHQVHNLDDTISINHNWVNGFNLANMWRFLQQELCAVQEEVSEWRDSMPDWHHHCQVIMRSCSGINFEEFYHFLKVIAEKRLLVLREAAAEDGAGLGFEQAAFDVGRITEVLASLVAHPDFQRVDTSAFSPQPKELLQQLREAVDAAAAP
row,Target,log2 ratio of iodoacetamide-alkyne labeling
1,UniProt Q9Y3D0_C93,0.0692 (inactive)
2,TLN1 C2161 (UniProt Q9Y490),-0.0698 (inactive)
3,CHORDC1 C5 (UniProt Q9UHD1),-0.0481 (inactive)
4,RPRD1B C234 (UniProt Q9NQG5),0.513 (inactive)
5,OPA3 C164 (UniProt Q9H6K4),0.331 (inactive)
6,ATXN10 C356 (UniProt Q9UBB4),1.32 (active)
7,GSTK1 C176 (UniProt Q9Y2Q3),0.387 (inactive)
8,TCAF1 C488 (UniProt Q9Y4C2),0.36 (inactive)
9,UNC45A C34 (UniProt Q9H3U1),0.0992 (inactive)
10,GPATCH8 C569 (UniProt Q9UKJ3),0.815 (inactive)
11,TANC1 C131 (UniProt Q9C0D5),0.487 (inactive)
12,TRABD C287 (UniProt Q9H4I3),0.0519 (inactive)
13,FAM126A C300 (UniProt Q9BYI3),0.174 (inactive)
14,KIDINS220 C412 (UniProt Q9ULH0),0.0082 (inactive)
15,TES C196 (UniProt Q9UGI8),0.308 (inactive)
16,TACC3 C206 (UniProt Q9Y6A5),-0.132 (inactive)
17,FAM83D C19 (UniProt Q9H4H8),1.11 (active)
18,COPS7A C110 (UniProt Q9UBW8),0.0698 (inactive)
19,BCAP29 C171 (UniProt Q9UHQ4),1.1 (active)
20,MDN1 C3492 (UniProt Q9NU22),0.35 (inactive)

row,Target,log2 ratio of iodoacetamide-alkyne labeling
1,SMARCAD1 C772 (UniProt Q9H4L7),1 (active)
2,FAM120A C279 (UniProt Q9NZB2),-0.00137 (inactive)
3,UniProt Q9NVH0_C284,0.123 (inactive)
4,JMJD4 C101 (UniProt Q9H9V9),0.898 (inactive)
5,SMYD3 C421 (UniProt Q9H7B4),0.00903 (inactive)
6,UBQLN4 C29 (UniProt Q9NRR5),1.12 (active)
7,UniProt Q9Y3U8_C48,0.297 (inactive)
8,DLGAP4 C736 (UniProt Q9Y2H0),0.69 (inactive)
9,UniProt Q9BWW4_C80,0.318 (inactive)
10,MACF1 C5049 (UniProt Q9UPN3),0.311 (inactive)
11,KIDINS220 C867 (UniProt Q9ULH0),0.436 (inactive)
12,NIT2 C146 (UniProt Q9NQR4),0.119 (inactive)
13,MDN1 C172 (UniProt Q9NU22),0.0689 (inactive)
14,HECTD1 C1368 (UniProt Q9ULT8),0.751 (inactive)
15,DIS3 C213 (UniProt Q9Y2L1),0.313 (inactive)
16,SAE1 C214 (UniProt Q9UBE0),0.502 (inactive)
17,HNRNPUL1 C291 (UniProt Q9BUJ2),0.483 (inactive)
18,MED17 C110 (UniProt Q9NVC6),0.34 (inactive)
19,KCTD5 C28 (UniProt Q9NXV2),0.129 (inactive)
20,ATG3 C182 (UniProt Q9NT62),0.632 (inactive)
